# Source: ChEMBL document CHEMBL1157539, “Thousands of chemical starting points for antimalarial lead identification” (Nature, 2010)
# What was measured:
# Type in all cases: functional
# [1] = tested on: Plasmodium falciparum; experiment: GSK_TCMDC: Inhibition of Plasmodium falciparum 3D7 in whole red blood cells, using parasite LDH activity as an index of growth. Test compounds present at 2uM
# [2] = tested on: Plasmodium falciparum; experiment: GSK_TCMDC: Inhibition of Plasmodium falciparum Dd2 in whole red blood cells, using parasite LDH activity as an index of growth. Test compounds present at 2uM
# [3] = tested on: HepG2; experiment: GSK_TCMDC: Percent inhibition of human HepG2 cell line. Test compounds present at 10uM.
Compound,Inhibition [1],Inhibition [2],Inhibition [3]
CCCCCOc1ccc(N2C(N)=NC(N)=NC2(C)C)cc1.Cl,97%,0%,24%
O=C(Nc1cc(Cl)c(Cl)cc1NC(=O)c1cccc(-c2ccccc2)c1O)c1cccc(-c2ccccc2)c1O,100%,100%,79%
Cc1cc(N)cc2nc(-c3ccc(N)cc3)[nH]c12,96%,75%,0%
COc1ccc2c(c1)ncn2-c1cc(OCc2ccncc2Br)c(C(N)=O)s1,95%,50%,14%
CCCNCc1ccc(-c2ccc(CN(CCOC)C(=O)c3ccco3)cc2)nc1.O=C(O)C(F)(F)F,91%,21%,1%
CN(C)CCOc1cc(O)c2c(c1)OC(C)(C)C=C2c1cccs1,99%,10%,29%
Cc1cccc(-c2nn(-c3ccccc3)cc2C(=O)Nc2nnc(C)o2)c1,84%,63%,38%
O=C(NCc1cccc(F)c1)c1ccc(O)c(-c2cc(Cl)cc(Cl)c2)c1,99%,99%,0%
Cc1ccc2c(c1C)NC(=O)C21NN=C(c2ccccc2)S1 (configuration not stated),97%,65%,31%
CC(C)(C)c1ccc(CNC(=O)c2ccc(CNC3CCC(N)CC3)s2)cc1 (configuration not stated),100%,10%,41%
Cc1cc(N2CCC(NS(=O)(=O)c3ccccc3)CC2)nc(Nc2cccc(C#N)c2)n1.O=C(O)C(F)(F)F,93%,29%,52%
O=C(Nc1cccc(CN2CCN(C(=O)c3cccc(F)c3)CC2)c1)c1ccco1.O=C(O)C(F)(F)F,88%,55%,7%
O=C(Nc1cccc(-c2ccc(-c3nc4cc(F)ccc4[nH]3)s2)c1)c1ccncc1,96%,29%,74%
CN(C(=O)c1ccccc1)C1c2cc(C#N)ccc2OC(C)(C)C1O (configuration not stated),97%,4%,8%
CCOc1ccc2c(=NN=Cc3c4ccccc4cc4ccccc34)cc(C)[nH]c2c1,90%,94%,0%
CCCN(CCC)C(=O)c1cc(C(=O)N[C@@H](Cc2ccccc2)[C@H](O)CNC(C)(C)c2cccc(C(F)(F)F)c2)cc(N2CCCCS2(=O)=O)c1,99%,98%,19%
OC(CNc1ccnc(Nc2ccc(Cl)cc2)n1)c1cccc(C(F)(F)F)c1 (configuration not stated),100%,84%,9%
Cn1nc(-c2ccc(NC(=O)Nc3cc(C(F)(F)F)ccc3F)c(F)c2)c2cnc(NCCCN3CCOCC3)nc21.O=C(O)C(F)(F)F,100%,62%,31%
Cc1ccccc1C1CCN(C2CCC(NC(=O)c3cc(-c4ccc(Cl)cc4)cs3)CC2)CC1 (configuration not stated),100%,100%,99%
O=C(Nc1cccc(-c2nn3ccccc3c2-c2ccnc(Nc3ccccc3)n2)c1)c1cc(F)ccc1F,98%,75%,8%
C[C@@H](COc1ccccc1)NCC(O)c1ccc([N+](=O)[O-])c(OCc2ccccc2)c1 (some centres not stated),93%,64%,5%
Nc1ncc(-c2ccccc2)cc1-c1cccc2ncccc12.O=C(O)C(F)(F)F,97%,99%,82%
Fc1ccccc1COc1ccc(Nc2ncnc3ccc(I)cc23)cc1Cl,90%,37%,17%
Cc1cccc2[nH]cc(C3CCN(CCC4CCN(C(=O)/C=C/c5ccc(Cl)c(Cl)c5)CC4)CC3)c12,91%,8%,13%
CCN1CCN(c2cc(C)c3cc(NC(=O)c4ccc(OC)c(OC)c4)ccc3n2)CC1,90%,23%,28%
COc1cc(NC(=O)c2cccs2)c(OC)cc1NC(=O)Nc1cccc(Cl)c1,83%,10%,5%
CC(C)C[C@@H](C(=O)N[C@H](C(=O)Nc1nccs1)C(C)(C)C)[C@H](CCC(F)(F)F)N(O)C=O,97%,71%,11%
COc1ccccc1N1CCN(Cc2cc(C(C)C)c(C)cc2O)CC1,97%,98%,7%
O=C(Nc1ccc(-c2nc3ccccc3[nH]2)cc1)c1ccc(S(=O)(=O)N2CCCCC2)cc1,95%,6%,23%
